Results on 89 molecules are retold here after PubChem BioAssay AID1209 (Sanford-Burnham Center for Chemical Genomics, 2008).

Each structure is given as a SMILES string. Among all 190,000 compounds or so, about 810 (0.43%) were called active. No stated cut-off is given here; in the data, active means inhibition above about 50%; inactive means the rest. Shown is part of a subset that was picked to be rich in actives.

Mannose-6-phosphate isomerase (Homo sapiens), sequence (P34949 whole entry, looked up): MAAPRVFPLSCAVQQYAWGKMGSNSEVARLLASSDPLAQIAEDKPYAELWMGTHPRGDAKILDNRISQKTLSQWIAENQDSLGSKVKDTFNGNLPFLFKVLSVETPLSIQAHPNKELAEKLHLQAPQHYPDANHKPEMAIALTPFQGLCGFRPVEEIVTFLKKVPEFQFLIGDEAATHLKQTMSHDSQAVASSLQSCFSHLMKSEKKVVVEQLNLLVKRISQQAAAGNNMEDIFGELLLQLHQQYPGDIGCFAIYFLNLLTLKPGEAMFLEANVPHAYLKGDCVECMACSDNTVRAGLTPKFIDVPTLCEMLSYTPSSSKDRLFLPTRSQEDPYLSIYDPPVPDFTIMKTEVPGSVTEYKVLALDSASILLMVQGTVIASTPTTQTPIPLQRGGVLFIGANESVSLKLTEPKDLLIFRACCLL

This experiment has as its target Mannose-6-phosphate isomerase (Homo sapiens) (UniProt P34949). The experiment is described as follows: inhibitors of human PMI, primary screen, biochemical, fluorescence intensity, coupled assay (AID 1209).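 Further: plate controls were DMSO vehicle for no effect and wells lacking substrate for full effect.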 The note with it: purified PMI enzyme, at 20 µM, active compounds read high.
For `CCc1ccc(N2CCCn3c2nc2c3c(=O)n(CCN3CCOCC3)c(=O)n2C)cc1`, the inhibition (usually the change of the read-out against control, counted positive when it falls) was -10.4% (inactive).
As for `CN=c1scc(-c2ccc(F)cc2)n1/N=C/c1ccc(O)c(O)c1`, the figure is 50.4% (active); as for `CN(CC(=O)NC1CCCCCC1)S(=O)(=O)c1ccc2c(c1)n(C)c(=O)c(=O)n2C`, 2.1% (inactive).
The figure for `COc1ccc(Nc2nc3ccc(OC)cc3s2)cc1` is -0.9% (inactive); for `COc1ccc(/C=C2\N=C(C)N(c3ccc(C(=O)O)cc3)C2=O)cc1OC` it is -0.2% (inactive).
As for `O=C(c1cccnc1)N1CCN(c2ccc(Cl)cc2)CC1`, the figure is -6.6% (inactive); as for `COC(=O)c1sccc1NC(=O)CSc1ccccc1N`, 12.4% (inactive); as for `O=C1CCC([N+](=O)[O-])C(c2cccc3ccccc23)N1` (centres undefined), 101% (active).
Turning to `COc1cccc(C2CC(=O)N3CN(c4ccccc4F)CSC3=C2C#N)c1` (centres undefined), the inhibition is 16% (inactive).
As for `CC(C)(C(=O)O)n1cncn1`, the figure is -17.9% (inactive); as for `O=C1NC(=S)S/C1=C\c1ccc(SCc2ccco2)o1`, 10.3% (inactive); as for `COc1ccc(C)cc1NC(=O)CSc1nnc(-c2ccco2)n1N`, 10.6% (inactive).
As for `C=C1N(C)c2cc([N+](=O)[O-])c(N)cc2C1(C)C`, the inhibition is 94% (active).
`O=C(Cn1cnc2ccccc2c1=O)NCCC(=O)Nc1ccc2c(c1)OCO2`: the inhibition was -1.6% (inactive).
Turning to `O=C(CCc1ccccc1)NC(=S)NCc1ccco1`, the inhibition was 7.5% (inactive).
Regarding `CCOC(=O)NC(=O)/C(C#N)=C\c1ccccc1`, the inhibition is 52.6% (active).
Take `CCC(CC)NC(=O)COC(=O)CCC(=O)c1cccs1`: the inhibition was 4.9% (inactive).
As for `COCc1c(C#N)c(NCCc2ccccc2)nc(C)c1[N+](=O)[O-]`, the figure is 11.3% (inactive); as for `O=C(N/N=C/c1ccccc1C(=O)O)C(=O)N1CCCCC1`, 2.7% (inactive).
The figure for `NC(=S)N/N=C\c1c2ccccc2cc2ccccc12` is -64.6% (inactive); for `O=c1c2ccccc2sn1-c1ccc(S(=O)(=O)N2CCCC2)cc1` it is 42.4% (inactive); for `COc1ccc(C(=O)NCC(=O)OCC(=O)N2CC(C)CC(C)C2)cc1` (centres undefined) it is 8.6% (inactive).
The figure for `COc1ccc(/C=N/Nc2cc(C)nc(N)n2)cc1` is 12.1% (inactive); for `S=C(Nc1ccc2cn[nH]c2c1)Nc1ccccc1Cl` it is 14.1% (inactive).
For `COc1ccc(CCNC(=O)C2CC(=O)N(CCc3ccccc3)C2)cc1OC` (centres undefined), the inhibition is 0% (inactive).
The figure for `Cc1cccc(C(=O)NC2CC3CCCC(C2)N3S(=O)(=O)c2ccccc2)c1` (centres undefined) is 12.2% (inactive).
The figure for `O=[N+]([O-])c1ccc2c(c1)[nH]c(=S)n2-c1ccccc1` is 58.6% (active); for `COc1ccc(C(=O)c2cnc(/N=C/N(C)C)s2)cc1` it is 14.2% (inactive); for `O=C(c1ccc([N+](=O)[O-])cc1)N1CCN(C(=O)c2ccco2)CC1` it is 1.1% (inactive).
As for `CCOC(=O)C1=C(C)Nc2ccccc2N=C1NC(=O)Cc1ccc(Br)cc1`, the figure is 18.8% (inactive).
For `CCc1ccc(C(=O)COC(=O)c2n[nH]c3ccccc23)cc1`, the inhibition is -0.2% (inactive).
As for `COc1ccc(N2CCN(C(=O)c3cccn4c(=O)c5ccccc5nc34)CC2)cc1`, the figure is -5.8% (inactive); as for `O=C(/C=C/c1c(Cl)cccc1Cl)NCCc1ccccc1`, -10% (inactive); as for `CN1CCc2nc3sc(C(=O)NCc4ccccc4)c(N)c3cc2C1`, -30.8% (inactive).
`Cc1ccc(Nc2cc(-n3nc(C)cc3C)ncn2)c(C)c1`: the inhibition is -0.1% (inactive).
Take `CCCCCCSc1nnc(-c2cnn(-c3ccccc3)c2-n2cccc2)n1C`: the inhibition is 16.4% (inactive).
As for `O=[N+]([O-])c1ccc(N2CCN(S(=O)(=O)c3ccc4ccccc4c3)CC2)cc1NCC1CCCO1` (centres undefined), the figure is 5.7% (inactive).
Regarding `COCCn1c(=O)[nH]c2cc(C(=O)NCCc3ccc(S(N)(=O)=O)cc3)ccc2c1=O`, the inhibition was -4.1% (inactive).
The figure for `Nc1ccn(Cc2ccc(F)cc2)n1` is -1.5% (inactive).
As for `CCOC(=O)c1sc(=S)n(-c2ccc(F)c(F)c2)c1N`, the figure is 27% (inactive); as for `COc1cnn(C(C)(C)C)c(=O)c1Cl`, -0.3% (inactive); as for `CC(=O)NC1C(=O)N=C(SCC(=O)Nc2sc3c(c2C#N)CCCCCC3)NC1=O` (centres undefined), 66.1% (active).
The figure for `CN(C)C(=O)c1nc2ccccc2s1` is 4.6% (inactive).
Consider `CCC(=O)OCCNc1cc(Sc2nccn2C)c2nonc2c1[N+](=O)[O-]`, for which the inhibition was 20.4% (inactive).
The figure for `Cc1noc(C)c1COc1ccc(C(=O)OCC(=O)NCc2ccccc2Cl)cc1` is 22.4% (inactive); for `Nc1scc2c(C(=O)N/N=C/c3ccc(Cl)cc3)nn(-c3ccccc3)c(=O)c12` it is 69.6% (active); for `CC(=O)Oc1ccc2c(=O)c(-c3ccccc3)coc2c1` it is -0.1% (inactive).
The figure for `Cc1ccc(CNC(=O)CCNC(=O)c2ccco2)cc1` is -8.4% (inactive).
As for `Cc1ccc(S(=O)(=O)NCC(=O)N2CCCC2)cc1`, the figure is -10.6% (inactive).
For the molecule `CC(C)(C)C1=Nn2c(nnc2-c2n[nH]c3c2CCC3)SC1`, the inhibition is 75.8% (active).
The figure for `Cc1ccc(NC(=S)Nc2cccc3cnccc23)cc1C` is -0.2% (inactive); for `CN(c1ccccc1)S(=O)(=O)c1cccc(C(=O)NNC(=O)c2ccccc2)c1` it is 7.8% (inactive).
As for `O=C(Nc1ccc(N2CCOCC2)c2nonc12)C1CCCC1`, the inhibition was 53.4% (active).
Turning to `Cc1cccc(OC(=O)c2cncc(Br)c2)c1`, the inhibition is -2.9% (inactive).
As for `O=C(CSc1nnc(-c2ccccc2F)o1)OCc1ccccc1`, the figure is -0.7% (inactive); as for `Cc1ccc(C(=O)Nc2ccc(N3CCN(S(C)(=O)=O)CC3)cc2)cc1`, 0.4% (inactive); as for `NC(=O)c1ccsc1NC(=O)CSc1nnc(Nc2ccccc2)s1`, 0.1% (inactive).
The figure for `Cc1cc([N+](=O)[O-])c(C)cc1-c1ccc(/C=N/NC(=O)c2cccnc2)o1` is 8.6% (inactive); for `O=S(=O)(c1ccc(NC(=S)NCc2ccco2)cc1)N1CCCC1` it is 8.9% (inactive); for `O=C(COC(=O)c1cccc(Cl)c1)Nc1cc(Cl)ccc1Oc1ccccc1` it is 18.8% (inactive).
The figure for `COc1ccc(C(=O)OCC(=O)NCCCc2ccccc2)cc1[N+](=O)[O-]` is 9.8% (inactive).
Regarding `CCOC(=O)c1sc(N)c(C(=O)Nc2ccccc2)c1C`, the inhibition was 44.4% (inactive).
As for `O=C(N/N=C/c1ccc(N2CCOCC2)o1)c1cccc([N+](=O)[O-])c1`, the figure is 79% (active); as for `O=C1c2ccccc2C(=O)N1CCSc1n[nH]c(=S)s1`, -5.1% (inactive); as for `CCN(CC)c1ccc(NC(=O)COc2ccccc2C#N)cc1S(=O)(=O)Nc1ccccc1OC`, -5.1% (inactive).
As for `Cc1ccc(-n2c(=S)[nH]c3sc4c(c3c2=O)CCC4)cc1`, the inhibition was 2.3% (inactive).
The figure for `O=c1oc2c(O)c(O)cc3c(=O)oc4c(O)c(O)cc1c4c23` is 67.5% (active).
As for `COC(=O)c1ccccc1NC(=O)c1ccc(-c2ccccc2F)o1`, the figure is -1.4% (inactive); as for `COc1cc(/C=N/N=C(/N)c2nonc2N)cc(Br)c1OCc1cccc(C)c1`, 16.3% (inactive).
As for `Cc1cc(C(=O)N/N=C/c2ccc(O)c([N+](=O)[O-])c2)n[nH]1`, the figure is -7.3% (inactive).
Turning to `CCOC(=O)c1ccc(CC(=O)c2ccc(O)cc2O)o1`, the inhibition is -14.1% (inactive).
In the case of `O=C(Cn1cc(/C=N/NC(=O)c2ccccc2Br)c2ccccc21)Nc1ccc(F)cc1`, the inhibition was 5.7% (inactive).
The figure for `Cc1cccc(NC(=O)C2CCN(S(=O)(=O)c3c(C)noc3/C=C/c3ccco3)CC2)n1` is -3.8% (inactive); for `COc1ccc(NC(=S)Nc2ccc3nsnc3c2)cc1` it is 64.2% (active).
As for `Cc1ccc(N(C(=O)c2cc3ccccc3oc2=O)C2C=CS(=O)(=O)C2)cc1` (centres undefined), the figure is 13.3% (inactive); as for `CC(=O)N1C(=O)c2cccc3cccc(c23)C(=O)N1C(C)=O`, 9.5% (inactive).
As for `CCN(CC)CCNCc1ccc(-c2ccc(Cl)cc2)o1`, the figure is -7% (inactive).
As to `CCn1c(SCC(=O)N/N=C/c2ccc(O)c(OC)c2)nc2ccccc21`, the inhibition was 61.7% (active).
As for `CCOC(=O)CC1C(=O)NCCN1C(=O)c1cccc(C(F)(F)F)c1` (centres undefined), the figure is -0.3% (inactive); as for `CCOC(=O)c1sc(NC(=O)CSc2nc(C)cc(C(F)(F)F)n2)c(C#N)c1C`, 26.6% (inactive); as for `Nc1ccc2nn(-c3cccc4ccccc34)nc2c1`, 42.9% (inactive).
As for `O=S1(=O)CCN2C(c3cccc4ccccc34)=CSC2=N1`, the figure is 2.1% (inactive); as for `Cc1ccc2c(c1)cc(CN(Cc1ccco1)S(=O)(=O)c1ccccc1)c1nnnn12`, 72.3% (active).
As for `CNC[C@H](O)c1cccc(O)c1`, the figure is -1.6% (inactive).
For `CS(=O)(=O)N(CC(=O)NCC1CCCO1)c1cccc([N+](=O)[O-])c1` (centres undefined), the inhibition was -8.6% (inactive).
As for `CCNc1nc(CSc2ccccc2)nc2sc(C)c(C)c12`, the figure is 30.5% (inactive); as for `Cc1cc(-c2ccc(N3C(=O)CCC3=O)c(C)c2)ccc1N1C(=O)CCC1=O`, 1.5% (inactive); as for `Cc1ccc(C)c(NC(=O)CSc2ccc(-c3ccco3)nn2)c1`, 8.2% (inactive).
In the case of `COc1ccccc1-c1nnc(NC(=O)C(C)Sc2nncn2C)s1` (centres undefined), the inhibition is -2.1% (inactive).
